Values joined by “and” are separate entries in the source; they are usually repeats but may differ in a detail not shown here. Identical values can stand only once. The panel holds about 83,000 compounds, 20% with a hit somewhere; the sample as a whole holds those more often.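 Negative percent growth values reflect cell death: -40 means 40% of the cells present at the start died, and -100 means all died.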 Active and inactive are the calls of the source. How the source made its calls: active means growth percent below 10; inactive means the rest.
What was measured:
Assay in all cases: NCI-60 one-dose screen, 48 h (100 = growth as untreated, 0 = no growth, -100 = all killed)
SK-MEL-2 melanoma = tested on: SK-MEL-2 melanoma
EKVX NSCLC = tested on: EKVX NSCLC
SN12C renal = tested on: SN12C renal
UO-31 renal = tested on: UO-31 renal
TK-10 renal = tested on: TK-10 renal
ACHN renal = tested on: ACHN renal
CAKI-1 renal = settings: 10 µM unless noted
A498 renal = tested on: A498 renal
CCRF-CEM leukemia = tested on: CCRF-CEM leukemia
MOLT-4 leukemia = tested on: MOLT-4 leukemia
SR leukemia = tested on: SR leukemia
RPMI-8226 leukemia = settings: 10 µM unless noted
OVCAR-8 ovarian = tested on: OVCAR-8 ovarian
OVCAR-5 ovarian = tested on: OVCAR-5 ovarian
OVCAR-4 ovarian = tested on: OVCAR-4 ovarian
SK-OV-3 ovarian = tested on: SK-OV-3 ovarian
IGROV1 ovarian = tested on: IGROV1 ovarian
OVCAR-3 ovarian = tested on: OVCAR-3 ovarian
HS 578T breast = tested on: HS 578T breast
NCI/ADR-RES ovarian = tested on: NCI/ADR-RES ovarian

Measured: growth

CC(C)Cc1ccc(C(C)C(=O)NCc2ccc(Cn3c(=O)sn(CCCI)c3=O)cc2)cc1 (configuration not stated)
90.6% (inactive) and -64.7% (active): EKVX NSCLC; 10 µM unless noted
49% (inactive) and -3.72% (active): MOLT-4 leukemia; 10 µM unless noted
92.1% (inactive) and -1.05% (active): HS 578T breast; 10 µM unless noted
72% (inactive) and -100% (active): ACHN renal; 10 µM unless noted
104% (inactive) and -40.1% (active): SK-MEL-2 melanoma; 10 µM unless noted
79.4% (inactive) and -2.41% (active): A498 renal; 10 µM unless noted
103% (inactive) and -58.1% (active): OVCAR-5 ovarian; 10 µM unless noted
90.4% (inactive) and -76.9% (active): SN12C renal; 10 µM unless noted
99.8% (inactive) and -90.7% (active): TK-10 renal; 10 µM unless noted
106% (inactive) and -18.5% (active): NCI/ADR-RES ovarian; 10 µM unless noted
70.3% (inactive) and -100% (active): UO-31 renal; 10 µM unless noted
84.9% (inactive) and -53.2% (active): OVCAR-4 ovarian; 10 µM unless noted
92.1% (inactive) and -82.9% (active): CAKI-1 renal
92.7% (inactive) and -86% (active): OVCAR-3 ovarian; 10 µM unless noted
inactive: SK-OV-3 ovarian; 10 µM unless noted 70.9%
96.3% (inactive) and -30.2% (active): OVCAR-8 ovarian; 10 µM unless noted
96.5% (inactive) and -19.8% (active): RPMI-8226 leukemia
37% (inactive) and 2.58% (active): CCRF-CEM leukemia; 10 µM unless noted
56.4% (inactive) and 2.84% (active): SR leukemia; 10 µM unless noted
88.2% (inactive) and -82.1% (active): IGROV1 ovarian; 10 µM unless noted

CC(C)(C)c1cc(NC(=O)Cc2ccc(-c3cnc4cc(-c5cnn(CCN6CCOCC6)c5)ccc4n3)cc2)no1
active: SK-MEL-2 melanoma; 10 µM -8.73% | SN12C renal; 10 µM 7.01% | SN12C renal; 30 µM 6.88% | UO-31 renal; 10 µM 1.27% | UO-31 renal; 30 µM 3.63% | ACHN renal; 10 µM 5.88% | ACHN renal; 30 µM 8.72% | A498 renal; 10 µM -26.9% | A498 renal; 30 µM -14.9% | SR leukemia; 10 µM 9.16% | SR leukemia; 30 µM 8.04% | SK-OV-3 ovarian; 10 µM -14.1% | SK-OV-3 ovarian; 30 µM 9.27% | IGROV1 ovarian; 10 µM -7.95% | IGROV1 ovarian; 30 µM -9.55% | HS 578T breast; 10 µM -5.25% | HS 578T breast; 30 µM 3.43%
inactive: SK-MEL-2 melanoma; 30 µM 29.7% | EKVX NSCLC; 10 µM 26.9% | EKVX NSCLC; 30 µM 19.1% | TK-10 renal; 10 µM 34.9% | TK-10 renal; 30 µM 40.8% | CCRF-CEM leukemia; 10 µM 15.5% | CCRF-CEM leukemia; 30 µM 10.4% | MOLT-4 leukemia; 10 µM 13.8% | MOLT-4 leukemia; 30 µM 10.8% | RPMI-8226 leukemia 22.5% | OVCAR-8 ovarian; 10 µM 18.6% | OVCAR-8 ovarian; 30 µM 26.1% | OVCAR-5 ovarian; 10 µM 24.2% | OVCAR-5 ovarian; 30 µM 20.1% | OVCAR-4 ovarian; 10 µM 10.1% | OVCAR-4 ovarian; 30 µM 22.9% | OVCAR-3 ovarian; 10 µM 28.4% | OVCAR-3 ovarian; 30 µM 22% | NCI/ADR-RES ovarian; 10 µM 12.8% | NCI/ADR-RES ovarian; 30 µM 16.9%

COc1cc(-c2nccc3cc4c(cc23)OCO4)cc(OC)c1OC
inactive: EKVX NSCLC; 10 µM unless noted 68.4% and 63.5% | SN12C renal; 10 µM unless noted 39% and 47.3% | UO-31 renal; 10 µM unless noted 50.8% and 44.4% | TK-10 renal; 10 µM unless noted 44.9% and 28.9% | ACHN renal; 10 µM unless noted 36.2% and 40.2% | CAKI-1 renal 20% and 30.8% | A498 renal; 10 µM unless noted 41.3% and 20.1% | CCRF-CEM leukemia; 10 µM unless noted 34.2% and 34.4% | MOLT-4 leukemia; 10 µM unless noted 39.4% and 17.7% | SR leukemia; 10 µM unless noted 18.5% and 35.6% | RPMI-8226 leukemia 37.5% | OVCAR-8 ovarian; 10 µM unless noted 48.9% and 35.2% | OVCAR-5 ovarian; 10 µM unless noted 66.4% and 73.5% | OVCAR-4 ovarian; 10 µM unless noted 79.2% and 69% | IGROV1 ovarian; 10 µM unless noted 45.8% and 37.7% | HS 578T breast; 10 µM unless noted 18.7% and 53.8%
23.7% (inactive) and 9.08% (active): SK-OV-3 ovarian; 10 µM unless noted
active: SK-MEL-2 melanoma; 10 µM unless noted 9.15% | OVCAR-3 ovarian; 10 µM unless noted -9.95% and -25.2% | NCI/ADR-RES ovarian; 10 µM unless noted -3.6% and 8.92%

CCN(CC)CCCC(C)N(Cc1ccccc1)CC(O)c1ccc(Cl)cc1 (configuration not stated)
inactive: SK-MEL-2 melanoma; 10 µM unless noted 105% and 103% | EKVX NSCLC; 10 µM unless noted 106% and 96.2% | SN12C renal; 10 µM unless noted 100% and 104% | UO-31 renal; 10 µM unless noted 94.7% and 90.9% | TK-10 renal; 10 µM unless noted 91.8% and 90.4% | ACHN renal; 10 µM unless noted 117% and 103% | CAKI-1 renal 109% | A498 renal; 10 µM unless noted 91% and 116% | CCRF-CEM leukemia; 10 µM unless noted 103% and 120% | MOLT-4 leukemia; 10 µM unless noted 107% and 103% | SR leukemia; 10 µM unless noted 119% and 98.1% | RPMI-8226 leukemia 99.9% and 96.7% | OVCAR-8 ovarian; 10 µM unless noted 105% and 102% | OVCAR-5 ovarian; 10 µM unless noted 91.2% | OVCAR-4 ovarian; 10 µM unless noted 116% and 112% | SK-OV-3 ovarian; 10 µM unless noted 94.4% and 102% | IGROV1 ovarian; 10 µM unless noted 113% and 101% | OVCAR-3 ovarian; 10 µM unless noted 109% and 100% | HS 578T breast; 10 µM unless noted 93.8% and 111% | NCI/ADR-RES ovarian; 10 µM unless noted 108% and 98.3%

From PubChem BioAssay (NCI)
